# Most compounds without a hit are left out; they make up all but 21% or so of the library.
# HCV inh = qHTS Assay for Inhibitors of Hepatitis C Virus (HCV); Potency, µM (titrated, usually from 41.8 µM), for the others: at the highest dose activity change, negative = inhibition, actives largely listed as inhibitors; 340,000 tested, 3.4% active; AID 651820, 2012; Huh7.5.1 HCVcc-Cre infection, luciferase reporter, 44 h; note: potency is the fitted concentration of half-maximal effect; % is set by controls: 0 for no effect and ±100 for the full control effect
#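 Infectious HCVcc-Cre (~0.5 moi) was added to cells just after compound, with cells seeded 4 h earlier at 1,000 per well. Luciferase activity after 44 h culture reported infection; substrate was incubated 15 min at room temperature before reading.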
# Shiga toxin inh = A qHTS for Small Molecule Inhibitors of Shiga Toxin. Vero cells, Shiga toxin protein synthesis inhibition reporter. inhibition, % at 38.7 µM. 290,000 tested, 9.2% active. AID 2315, 2010; in the data active = inhibition mostly above about 28%, no sharp cut-off; inactive = mostly below about 43%; note: 0% is about no effect
# HCMV inh = qHTS Assay for inhibitors of the human cytomegalovirus (HCMV); 410,000 tested, 4.5% active; AID 1259415, 2018; HFF cells, HCMV-luciferase reporter, 72 h; active compounds read low; activity change, negative = inhibition, % at 57.5 µM; in the data active = activity change below about -60%; inconclusive = no clear call, values can overlap the other calls; inactive = above about -39%; note: % is set by controls: 0 for no effect and ±100 for the full control effect
#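 HFF cells seeded 16 h at 37C, treated with compounds, infected with luciferase-reporter HCMV at MOI 1 PFU/cell; luciferase read at 72 h post infection, normalized to buffer-only and Salinomycin controls.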
# Pf growth 48h = Primary qHTS for delayed death inhibitors of the malarial parasite plastid, 48 hour incubation. Potency, µM (top dose mostly 28.7 µM), for the others: at the highest dose activity change, negative = inhibition, usual class: inhibitors. P. falciparum luciferase growth in erythrocytes, 48 h. 310,000 tested, 5.9% active; note: potency is the fitted concentration of half-maximal effect; % is set by controls: 0 for no effect and ±100 for the full control effect
#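 Luciferase-expressing P. falciparum in infected erythrocytes (2% hematocrit, 0.1% parasitemia final) in RPMI 1640/0.5% Albumax were exposed to compound for 48 hours at 37 C, 5% CO2; growth read as luminescence.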
# Pf growth 96h = Primary qHTS for delayed death inhibitors of the malarial parasite plastid, 96 hour incubation; P. falciparum luciferase reporter growth, 96 h; Potency, µM (doses to about 28.7 µM), for inactives: top-dose activity change, negative = inhibition, most hits filed as inhibitors; 320,000 tested, 6.9% active; AID 504834, 2011; note: potency is the fitted concentration of half-maximal effect; % is set by controls: 0 for no effect and ±100 for the full control effect
#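 Plates of compound plus infected erythrocytes (2% hematocrit, 0.05% parasitemia final) incubate 96 hours, 37 C, 5% CO2. Detection reagent added; reduced luminescence from the parasites' luciferase reporter flags inhibition.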
# Cycloheximide cs = Cycloheximide Counterscreen for Small Molecule Inhibitors of Shiga Toxin. cell reporter, cycloheximide protein synthesis inhibition counterscreen. max response, %. 300,000 tested, 12% active; in the data active = max response mostly above about 13%, no sharp cut-off; inactive = mostly below about 14%; note: read at 38.3 µM for the half of the compounds with a filed dose; 0% is about no effect
# * = called active by the depositor; u = inconclusive; x = no result shown; [ ] = another dose, or the depositor's remark. Unless noted, calls come from the whole dose curve; as a rule, active = well fitted inhibition curve with a large enough effect; inconclusive = small, poorly fitted or top-dose-only effect, or another doubt; inactive = no such curve, though single readings can be large or run the other way.
SMILES,HCV inh,Shiga toxin inh,HCMV inh,Pf growth 48h,Pf growth 96h,Cycloheximide cs
Cc1ccc(S(=O)(=O)N/N=C/c2ccccc2O)cc1[N+](=O)[O-],4%,69*,-34,13%,12%,39*
CS(=O)(=O)c1cnc(-c2ccccc2)nc1Oc1ccc(Cl)cc1,u,-1,-40,1%,20%,7
CSc1ccc(C(=O)C2CCCN(Cc3cccc4nccnc34)C2)cc1 (stereo not given),-19%,-17,-9,10µM*,u,-3
NS(=O)(=O)c1ccc(NC(=O)Nc2ccc(C(F)(F)F)cc2)cc1,u,-3,-66*,u,u,9
COc1ccc(NC(=O)COC(=O)c2cccc(S(=O)(=O)N3CCCCC3)c2)c(OC)c1,8%,x,-5,-24%,-17%,x
Cc1ccc(NC(=O)CCn2nnc3ccccc32)c(C)c1,2%,-10,28,3%,13%,-3
Cc1cccc2[nH]c(-c3ccc(NC(=O)c4ccco4)cc3)nc12,-12%,126*,-15,-45%,0.41µM*,32*
CCc1cccc2c(C#N)cn(CC(=O)NCCOC)c12,23%,-15,-5,10µM*,-21%,-5
COc1ccc2c(c1)C(=O)N(c1ccc(C)cc1C)C(=O)C2(C)C,10%,-10,u,-2%,u,-1
O=C(Nc1ccccn1)c1cccc(S(=O)(=O)N2CCCc3ccccc32)c1,u,x,u,7.4µM*,10µM*,x
COc1ccc(C2CC(=O)N(CC(=O)Nc3cc(C)ccc3C)c3ccccc3S2)cc1 (stereo not given),x,x,11,x,x,x
COc1ccccc1NC(=O)Cn1c(=O)n(CCCCCC(=O)NCc2ccccc2)c(=O)c2sccc21,x,x,-14,x,x,x
COc1ccc(CCNC(=O)Cn2cnc3scc(-c4ccccc4)c3c2=O)cc1OC,-19%,-5,-102*,-29%,u,-3
Brc1ccc(Br)c2cnccc12,14%,x,-26,x,x,x
CCOC(=O)c1ccc(Nc2nc(=O)c3cccnc3s2)cc1,x,22,u,3%,38%,22*
c1ccc(-c2ccc(Oc3cc(N4CCOCC4)nc(-c4ccccc4)n3)cc2)cc1,u,27,-6,u,-63%,-1
Fc1ccc(-c2nc3n(n2)Cc2ccccc2-3)cc1,u,66*,150,42%,x,42*
CCCc1n(CC(O)COCc2ccccc2)c2ccccc2[n+]1C (stereo not given),14%,21,4,3.3µM*,6%,-3
CC(c1ccccc1)N1C(=O)CC(Sc2ncccc2C(=O)O)C1=O (stereo not given),4%,4,5,-1%,2.1µM*,8
Nc1c(C(=O)CSc2nnc(COc3ccc(Cl)cc3)o2)c(=O)[nH]c(=O)n1C1CC1,-1%,x,-6,u,10µM*,x
O=C(N/N=C/c1ccncc1)C1CC1(c1ccccc1)c1ccccc1 (stereo not given),-10%,11,-5,u,5.2µM*,2
COc1ccccc1C(=O)NC(=O)Cn1nc(C)c([N+](=O)[O-])c1C,14%,x,-4,u,24%,x
CC[C@](C)(CN(C)C)OC(=O)c1ccccc1,x,x,x,1%[12.8 µM],u,x
O=C(NCCc1ccncc1)Nc1cccc(Cl)c1,2%,-15,19,x,u,-2
C(=N\Nc1nc(N2CCOCC2)nc(N2CCOCC2)n1)/c1ccco1,x,2,x,7%,u,-2
SMILES,HCV inh,Shiga toxin inh,HCMV inh,Pf growth 48h,Pf growth 96h,Cycloheximide cs
CCC1CN(C(=O)N2CCC(C(=O)NCCc3ccc(OC)cc3OC)CC2)c2cc(C)ccc2O1 (stereo not given),x,x,-1,x,x,x
COc1cc(NC(=S)NCCc2ccc(S(N)(=O)=O)cc2)c(OC)cc1Cl,-21%,12,-61*,37%[5.75 µM],u,-5
O=C(NCC(c1cccnc1)N1CCN(c2ccc(F)cc2)CC1)c1cccc(Cl)c1 (stereo not given),14µM*,-21,42,12µM*,1%,-1
CC1(C)C2CCC1(C)C(NCC(O)COc1ccc(C#N)cc1)C2 (stereo not given),0%,7,54,x,4.1µM*,-4
COc1ccc(S(=O)(=O)N2CCN(Cc3c[nH]c4ccccc34)CC2)cc1,8%,-7,66,9%,32%,-1
CC(=O)C1C(=O)c2c(cccc2[N+](=O)[O-])C1=Nc1ccc(S(N)(=O)=O)cc1 (stereo not given),3%,41,-10,1%,5%,30*
O=C(NC1CC1)c1ccc(Cl)c(S(=O)(=O)N2CCOCC2)c1,10%,-9,-30,u,0%,-2
COc1ccc(N2CCN(C(=O)c3ccc(N(C)S(=O)(=O)c4ccc(OC)cc4)cc3)CC2)cc1,u,-6,-63*,u,u,0
O=C1C[C@@H](c2ccc(O)c(O)c2)Oc2c1ccc(O[C@@H]1O[C@H](CO)[C@@H](O)[C@H](O)[C@H]1O)c2O,x,10,x,x,x,8
O=C(CCN1C(=O)/C(=C/c2cccs2)SC1=S)Nc1ccccn1,-11%,-4,-26,u,u,10
CCCN1CC(=O)N2C(c3ccccc3)c3[nH]c4ccccc4c3C[C@H]2C1=O (stereo not given in full),-20%,-9,6,2.3µM*,u,2
CCOCCCNC(=O)c1cc(Nc2ccc(OC)cc2OC)nc2ccccc12,u,-2,-27,-1%,21%,2
CCOc1ccc(-c2nc3c(s2)CCc2onc(-c4ccc(OC)cc4)c2-3)cc1,9%,x,-60*,x,x,x
CCOC(=O)C1(CCc2ccccc2)CCN(C(=O)C2CCOCC2)CC1,-3%,-4,9,-8%,u,8
Cc1nc(-c2nc(CC(=O)NNC(=O)c3ccc(Cl)cc3)cs2)cs1,6%,-3,-1,9%,6%,-2
Cc1ccc(N2C(=O)C3C4C=CC(CNC(=S)Nc5ccc(Cl)cc5)(O4)C3C2=O)cc1 (stereo not given),u,-2,-29,-13%,u,9.6*
O=C(c1ccc2c(c1)OCO2)N(c1ccc(Br)cc1)C1C=CS(=O)(=O)C1 (stereo not given),8%,-12,-60*,-7%,4%,-4
COc1ccc(OC)c(C2CC(=O)N3CN(c4ccc(C)c(Cl)c4)CSC3=C2C#N)c1 (stereo not given),-3%,-4,u,x,u,-5
COc1cc(NC(=O)CCn2c(=S)[nH]c3ccccc3c2=O)cc(OC)c1OC,x,x,-7,x,x,x
COC(=O)C1=C(c2ccccc2OCc2ccccc2)C[C@@H]2CC[C@H]1N2C(=O)NCCOc1ccc(OC)cc1,u,x,-16,9.3µM*,1.3µM*,x
O=C(NCc1cccnc1)C(Cl)(Cl)Cl,8%,-6,2,-13%,3.7µM*,-4
CC(=O)Nc1ccc(NC(=O)C2Cc3c(-c4ccc(Cl)cc4)ccnc3O2)cc1 (stereo not given),x,x,-9,x,x,x
O=C1CC(=C(c2ccccc2)c2ccccc2)C(=O)N1CCCCN1CCN(c2cccc(Cl)c2)CC1,11µM*,-12,3,u,-3%[5.75 µM],-1
Cc1ccccc1NC(=S)N1CCN(Cc2ccc3c(c2)OCO3)CC1,9%,3,-28,6%,12%,-4
